In PubChem BioAssay (NCI):
“And” between values parts separate entries of the source, which are not always exact repeats. Identical values can stand only once. Compounds without any hit were thinned out: in the full panel of roughly 83,000, 20% have a hit.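 96-well plates, one dose, 48 hours. Percent growth reported; active if below 10.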 The source made the active and inactive calls.

System: HL-60(TB) leukemia
Experiment: NCI-60 one-dose screen, 48 h (100 = growth as untreated, 0 = no growth, -100 = all killed)
Details: 10 µM unless noted

Cc1ccc(C(=O)NN)cc1 was tested. Which growth did it give?
The growth was 124% (inactive).

Which growth does the source give for COc1cc(/C=C/C(=O)c2ccc(O)c(CN3CCN(c4cc5c(cc4F)c(=O)c(C(=O)O)cn5C4CC4)CC3)c2)cc(OC)c1OC here?
Its growth is 7.35% (active).

Which growth does the source give for O=C(NCc1ccc(Cl)cc1Cl)C1CCC(=O)N1c1cccs1 (centres undefined) here?
Its growth is 99% (inactive).

How did the growth turn out when COc1cc2nc(Cl)nc(Nc3cccc(C(=O)/C=C/c4ccc(Br)cc4)c3)c2cc1OC was run?
Its growth is 77.8% (inactive).

How did the growth turn out when Cc1sc2nc(N3CCCCC3)[nH]c(=O)c2c1C was run?
The growth was 102% (inactive).

How did the growth turn out when Cc1c(-c2nc3ccc(F)cc3c(=O)[nH]2)c2ccccc2n1C was run?
The growth was 4.98% (active).

How did the growth turn out when CN(C)c1ccc(C(=C2C=CC(=[N+](C)C)C=C2)c2ccccc2Cl)cc1 was run?
Its growth is -48.7% (active) and 9.12% (active).

Which growth does the source give for COc1ccc(C(=S)c2cc(OC)c(OC)c(OC)c2)cc1OC(=O)CCl here?
Its growth is -33% (active).

Which growth does the source give for CCCCCCN1C(=O)C2=C(c3ccc(Cl)cc3)Nc3c(c(C)nn3-c3ccccc3)C2c2ccccc21 (centres undefined) here?
The growth was 102% (inactive).

For S=C(S)NCCc1c[nH]c2ccccc12, which growth is on record?
The growth was 91.4% (inactive).

Which growth does the source give for COc1cc(C(=O)n2nc(-c3cc(OC)c(OC)c(OC)c3)nc2N)cc(OC)c1OC here?
Its growth is 67.7% (inactive).

Which growth does the source give for CCCCCCCCCCCCCCNC(=O)Nc1ccc(Cl)c(Cl)c1 here?
Its growth is 79.1% (inactive).

How did the growth turn out when COc1cc(-c2ccc(N=Nc3ccc4c(S(=O)(=O)O)ccc(N)c4c3O)c(OC)c2)ccc1N=Nc1ccc2c(S(=O)(=O)O)ccc(N)c2c1O was run?
Its growth is 115% (inactive).

CCC(C)(O)c1ccc(C)cc1 (centres undefined) was tested. Which growth did it give?
The growth was 97.3% (inactive).

With O=C1c2ccccc2C(=O)N1OCc1ccccc1 as the compound, how does the growth read?
The growth was 94.2% (inactive).

How did the growth turn out when CN(C)C(=N)N=C(N)N was run?
Its growth is 98.3% (inactive) and 145% (inactive).

For O=C1/C(=C/c2ccc(F)cc2)COc2ccc(O)cc21, which growth is on record?
The growth was 19.1% (inactive).

Which growth does the source give for CC(O)c1nc2c(c(=O)n(C)c(=O)n2C)n1C (centres undefined) here?
Its growth is 100% (inactive).

CN1CCN(CCCOc2ccc3nc(Nc4ccc(C(F)(F)F)c(Cl)c4)ccc3c2)CC1 was tested. Which growth did it give?
The growth was 12.5% (inactive).

With O=C1c2cccnc2-c2nccc3c2c1nc1cc(Br)ccc13 as the compound, how does the growth read?
The growth was -68.1% (active) and -56.3% (active).

How did the growth turn out when C=C1C(=O)O[C@H]2[C@H]1CC/C(COC(=O)NCCc1ccc(OC)c(OC)c1)=C\CC[C@@]1(C)O[C@@H]21 was run?
Its growth is 30.7% (inactive).

How did the growth turn out when CCOC(=O)Nc1ccc2c(c1)/C(=N\NC(N)=S)c1ccccc1-2 was run?
Its growth is 55.4% (inactive) and 78.8% (inactive).

c1ccc2c(c1)cnc1ccccc12 was tested. Which growth did it give?
The growth was 94.9% (inactive).

For c1ccc(CNCCN(CCNCc2ccccn2)Cc2ccc3ccccc3c2)nc1, which growth is on record?
Its growth is -34.5% (active).

How did the growth turn out when CCN(CC)CCC(=O)c1cccc2ccccc12 was run?
The growth was 102% (inactive).

For NC(=S)NN=C1CCC(C2CCCCC2)CC1 (centres undefined), which growth is on record?
The growth was 91.2% (inactive) and 70.9% (inactive).

CC[C@]12C=CCN3CC[C@@]4(c5cc(NC(=O)CCC(=O)O[C@H]6CC[C@H]7[C@@H]8CCC9=CC(=O)CC[C@@H]9[C@H]8CC[C@]67C)c(OC)cc5N(C)[C@H]4[C@@](O)(C(=O)OC)[C@@H]1OC(C)=O)[C@@H]32 was tested. Which growth did it give?
The growth was 62.5% (inactive).

O=C(O)c1ccccc1Cc1ccc(F)c2ccccc12 was tested. Which growth did it give?
Its growth is 98.1% (inactive) and 91.1% (inactive).

How did the growth turn out when CC1(C)OC(=O)C(=Cc2ccc(C#N)cc2)C(=O)O1 was run?
The growth was 93.3% (inactive) and 88.8% (inactive).

With COc1ccc(-c2cn(-c3ccccc3)c(-c3ccccc3)n2)cc1OC as the compound, how does the growth read?
Its growth is 8.37% (active).

Which growth does the source give for Cn1cccc1/C=C1/SC(=S)N(CCc2ccc(O)cc2)C1=O here?
The growth was 1.22% (active).

How did the growth turn out when CCN(CC)CCOc1nc2cc(OC)c(OC)cc2c2c1-c1ccc(OC)cc1C2=O was run?
Its growth is 93.4% (inactive).

For O=C(NCCO)c1cccnc1, which growth is on record?
The growth was 97.1% (inactive).

c1ccc2cc(C[n+]3ccn(Cc4ccc5ccccc5n4)c3)ccc2c1 was tested. Which growth did it give?
Its growth is -42.3% (active) and -25.4% (active).

For C#CC[C@@H]1C[C@]2(C)[C@H]3CC=C4[C@H]5[C@@H](C)[C@H](C)CC[C@]5(C(=O)NCCCCN)CC[C@@]4(C)[C@]3(C)CC[C@H]2C(C)(C)[C@H]1OC(C)=O, which growth is on record?
Its growth is 21.3% (inactive).

For CNC(=O)c1cc(Oc2ccc(NC(=O)Nc3ccc(Cl)c(C(F)(F)F)c3)cc2)ccn1, which growth is on record?
Its growth is -35.3% (active) and 23.3% (inactive).

With C=C1C(=O)O[C@H]2[C@H]1CC/C(COC(=O)NCc1ccc(Cn3c(=O)sn(CCI)c3=O)cc1)=C\CC[C@@]1(C)O[C@@H]21 as the compound, how does the growth read?
The growth was 0.649% (active).

Oc1ccc(/C=N/N=C2c3ccccc3-c3ccccc32)c(O)c1 was tested. Which growth did it give?
The growth was 71.7% (inactive).

O=C(Nc1ccc2cc3ccc(NC(=O)N4CCCCCC4)cc3nc2c1)N1CCCCCC1 was tested. Which growth did it give?
The growth was -49.6% (active).
